Hits are enriched below; roughly 4.5% of the tested compounds scored in any of these assays.
Rce1 inhib: inhibitors of yeast Ras-converting enzyme | Q03530 | yeast membranes, quenched prenylated peptide cleavage fluorescence | calls only | 0.27% of 290,000 active | AID 2563;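 active = fall in fluorescence gain of 50% or more versus controls, with final raw signal at or below 3038400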;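 note: plate controls were neutral control wells for no effect and wells lacking membranes for full effect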
GRK2 aptamer HTS: blocks RNA aptamer binding to human GRK2; inhibition of aptamer binding, % at 10 µM; bead flow cytometry, FAM-aptamer displacement from GRK2; 0.59% of 330,000 active;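 active = inhibition of aptamer binding above 40%, roughly 3 SD of noise, on plates passing a quality check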;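 note: median bead fluorescence of bound FAM aptamer so fluorescent compounds give negative values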
Rtt109 Vps75: blocks Candida albicans Rtt109/Vps75 acetyltransferase activity | Q5AAJ8 | purified Rtt109/Vps75, ThioGlo CoA-SH fluorescence, 4 h | inhibition, % at 34.9 µM | 0.16% of 330,000 active;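 active = inhibition of at least 50% in every replicate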
Target sequence (Q5AAJ8 whole entry, looked up): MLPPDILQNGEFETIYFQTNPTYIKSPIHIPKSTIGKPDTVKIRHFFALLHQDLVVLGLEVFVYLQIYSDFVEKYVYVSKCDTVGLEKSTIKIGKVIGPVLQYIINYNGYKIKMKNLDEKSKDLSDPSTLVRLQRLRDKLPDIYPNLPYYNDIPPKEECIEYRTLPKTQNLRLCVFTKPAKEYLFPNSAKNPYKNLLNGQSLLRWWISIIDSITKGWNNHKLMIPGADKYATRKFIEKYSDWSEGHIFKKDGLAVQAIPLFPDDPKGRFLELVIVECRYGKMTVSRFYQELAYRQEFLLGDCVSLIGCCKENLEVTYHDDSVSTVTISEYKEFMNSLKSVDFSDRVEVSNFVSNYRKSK
ALR inh: blocks human ALR sulfhydryl oxidase activity; P55789; purified ALR, DTT oxidation, H2O2 HRP-luminol luminescence; inhibition, % (concentration not given with the values); 3.8% of 290,000 active; AID 485317;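 active = mean replicate inhibition above about 79%, with every replicate also reaching it, limit read from the data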
Efflux pump mplx: antifungal efflux pump inhibition, Nile Red retention. 0.44% of 330,000 active. S. cerevisiae Candida pump triplex. inhibition, % at 10 µM;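 active = plate passing quality check with inhibition over a set limit, or well fluorescence over plate mean plus 4 SD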;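 note: Nile Red retained in pooled yeast measured as flow cytometry median fluorescence; 0% = buffer negative control and 100% = Enniatin B positive control; higher means more Nile Red kept so more efflux inhibition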
HDAC3 inh: human HDAC3 inhibition; inhibition, % at 8.3 µM; AID 2718; O15379; recombinant HDAC3, fluorogenic peptide/trypsin coupled, fluorescence; 0.15% of 320,000 active; in the data active = inhibition above about 26%, passing the limit was not always enough
* = called active by the depositor; i = inactive; ? = inconclusive; · = no result given.

SMILES | Rce1 inhib | GRK2 aptamer HTS | Rtt109 Vps75 | ALR inh | Efflux pump mplx | HDAC3 inh
COc1cc(NC(=O)c2ccccc2)c(OC)cc1NC(=O)CN1C(=O)NC2(CCCCC2)C1=O | · | 6 | 8 | -16 | 0 | 3
COc1ccc(C(=O)/C=C/Sc2nc3ccccc3o2)cc1 | i | 2 | -5 | 47 | 0 | 5
O=C(CCn1c2c(c3ccccc31)CCCC2)NNC(=O)c1ccccc1C(=O)O | i | 0 | -8 | 44 | 0 | -2
O=C(OC1CCCCC1=O)c1cc(Cl)ccc1[N+](=O)[O-] (stereo not drawn) | i | 0 | -1 | 91* | 0 | 5
COc1cc2c(C(=O)N3CCN(c4ccccc4F)CC3)cn(C)c(=O)c2cc1OC | i | 3 | -3 | 1 | 0 | 44*
COc1ccccc1NS(=O)(=O)c1cc(NC(=O)C2CCCO2)ccc1C (stereo not drawn) | · | 0 | 3 | -4 | 0 | -5
Cc1cc(=O)[nH]c(SCC(=O)c2ccc(O)c(O)c2)n1 | i | 3 | 8 | 99* | 0 | 3
Oc1cc(O)c2c(c1)O[C@H](c1ccc(O)c(O)c1)[C@@H](O)C2 | i | 5 | 9 | 95* | 0 | -6
O=C1C2C3CCC(C3)C2C(=O)N1CNc1ccccc1 (stereo not drawn) | i | 0 | -3 | 39 | 0 | -3
Cc1cc(C)c2c(N)c(S(=O)(=O)c3ccccc3)sc2n1 | i | 0 | 0 | 1 | 0 | -2
CCOC(=O)c1ccccc1NC(=O)/C=C/C(=O)O | i | 1 | -3 | 98* | 0 | 1
CCCCn1c(N)c(N(CCOC)C(=O)c2ccc(-c3ccc(C(C)=O)cc3)o2)c(=O)[nH]c1=O | i | 0 | 6 | 11 | 0 | 1
COc1cc(C(C)=NNC(=O)c2ccncc2)ccc1O | · | · | 3 | · | · | ·
COc1cccc(C(=S)N2CCOCC2)c1OS(=O)(=O)c1ccc(Cl)cc1 | i | 6 | -2 | -3 | 2 | -3
Cc1cc(C)nc(Nc2n[nH]c(-c3ccc(N)cc3)n2)n1 | · | 0 | -4 | 99* | 0 | 6
Cc1ccc(CN2CCCN(C)CC2)c(C)c1 | · | 0 | 2 | 5 | 0 | -3
CCOC(=O)c1c(-c2ccc(C)c(C)c2)csc1NC(=O)C1CC=CCC1C(=O)O (stereo not drawn) | i | 0 | 28 | 14 | 0 | 0
Cc1ccc(SC(CC(=O)c2ccc(C)cc2)C(=O)O)cc1 (stereo not drawn) | i | 0 | -2 | 99* | 0 | -1
Cc1ccc2nc(N/C(=N/S(=O)(=O)c3cccs3)c3ccccc3Cl)sc2c1 | i | 2 | 20 | -2 | 0 | 7
COc1ccc(O)c(/C=N/Nc2nc3ccccc3[nH]2)c1 | i | 0 | 5 | 99* | 0 | 6
Nc1nc2ccc(N3CCOCC3)cc2s1 | · | 0 | -2 | 98* | 0 | 2
Cc1nc(SCc2ccc(Cl)cc2)ncc1C(=O)O | i | 0 | -3 | 1 | 0 | 2
Cc1nc2c3ccccc3nc(NNC(=O)CCC(=O)NCCN3CCN(c4ccccc4)CC3)n2n1 | i | 1 | 4 | 98* | 0 | 5
CC(C)c1ccc(NC(=O)C2CCCN(S(=O)(=O)c3cnc[nH]3)C2)cc1 (stereo not drawn) | i | 0 | -7 | 91* | 0 | 0
CCN1C(=O)/C(=C/C=C2/CCCN2C)OC1=S | i | 4 | -9 | 98* | 0 | ?
COc1ccc(N2CCN(S(=O)(=O)c3c(C)nc4sccn4c3=O)CC2)cc1 | i | 0 | 2 | 84* | 0 | -2
CCn1c(SCC(N)=O)nc2sc3c(c2c1=O)CCN(C)C3 | i | 0 | -3 | 40 | 0 | -10
COCCOC(=O)c1c(NC(=O)COC(=O)Cc2cccc(OC)c2)sc(C(N)=O)c1C | i | 83* | -3 | 0 | 0 | 3
O=C(Nc1cccs1)Nc1c(F)cc(F)cc1Br | i | 0 | 4 | 96* | 0 | -6
